Bioassay records: PubChem BioAssay, several laboratories
Only some compounds are listed: those with a hit (about 0.94% of all), similar ones and a draw of the others.
MazF activator = activators of E. coli MazEF toxin-antitoxin RNase, primary screen, biochemical, fluorescence, uHTS; Endoribonuclease toxin MazF (Escherichia coli (strain K12)), P0AE70; FAM/BHQ RNA-DNA oligo cleavage fluorescence, 5 h; activation, % at 20 µM; 350,000 compounds, 0.32% hits; in the data active = activation above about 50%
Target sequence (P0AE70 whole entry, looked up): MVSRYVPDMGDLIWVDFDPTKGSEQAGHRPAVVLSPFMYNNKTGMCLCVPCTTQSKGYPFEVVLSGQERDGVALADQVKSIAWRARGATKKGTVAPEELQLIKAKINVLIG
PriA SSB inh = inhibitors of Klebsiella pneumoniae PriA binding to SSB C-terminal tail, primary screen, biochemical, AlphaScreen | PriA–SSB C-terminal tail interaction (Klebsiella pneumoniae) | AlphaScreen SSBct-PriA binding, biotinylated peptide | inhibition, % at 33 µM | 430,000 compounds, 0.6% hits | AID 1272365, 2023; in the data active = inhibition mostly above about 37%, no sharp cut-off; inactive = mostly below about 20%;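 note: plate controls were negative control peptide for no effect and reference peptide for full effect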
BH1578 lux ind = inducers of Vibrio cholerae quorum light production without autoinducers, primary screen, BH1578 luxS cqsA deficient, single point. V. cholerae BH1578 lux reporter, luminescence, 6 h. activation, % at 18.7 µM. 350,000 compounds, 0.16% hits. AID 588436, 2011; in the data active = activation mostly above about 9.7%, no sharp cut-off
Mtb hypoxia rep = PubChem AID 1159583; M. tuberculosis hypoxia-regulated fluorescent reporter, fluorescence; 300,000 compounds, 0.1% hits; fluorescence inhibition, % (concentration not given with the values); in the data active = fluorescence inhibition mostly above about 23%, no sharp cut-off; inactive = mostly below about 17%
The depositor's hits bear a star; i = inactive; x = no result shown; + = active, no number.

SMILES | MazF activator | PriA SSB inh | BH1578 lux ind | Mtb hypoxia rep
CC(C)CNS(=O)(=O)c1ccc2nc(NC(=O)c3ccccc3Cl)sc2c1 | x | 41* | x | x
Cc1ccc(N2CC(C(=O)Nc3nc4nc(C)cc(C)c4s3)CC2=O)cc1 (stereo not drawn) | x | -3 | x | x
CN(CC(=O)Nc1ccc(OC(F)(F)F)cc1)C(=O)/C=C/c1cc2c(cc1[N+](=O)[O-])OCO2 | 4 | -9 | -1 | 30*
Cc1ccc(NC(=O)C(=O)NC[C@H](O)c2ccoc2)cc1F | x | 0 | x | x
CC(=O)c1cccc(NC(=O)NC2CCCCCCC2)c1 | 5 | 3 | -1 | 33*
COc1ccccc1C1=NNC(=Nc2cccc(S(=O)(=O)N(C)C)c2)SC1 | -1 | 43* | 0 | -11
Cc1ccc(N=Nc2c(O)n(CN3CCOCC3)c3ccccc23)cc1 | 57* | 2 | i | 0
Cc1cc(CNS(=O)(=O)c2c(C)noc2C)c(C)o1 | x | -3 | x | x
COc1ccc(CSc2cccc3cccnc23)cc1[N+](=O)[O-] | -10 | 45* | 0 | 12
Cc1ccc(C(N)=NOC(=O)c2cccc(Cn3cc(C(F)(F)F)ccc3=O)c2)cc1 | x | -10 | x | x
N#CCCn1cc(/C=N/N=C2NC(=O)C(CC(=O)O)S2)c(-c2ccc(F)cc2)n1 (stereo not drawn) | x | i | x | x
Cc1ccc(S(=O)(=O)N(CC(=O)N/N=C\c2cccs2)c2cccc3cccnc23)cc1 | 51* | x | 0 | x
CC(Cc1ccccc1)=NNc1ccc([N+](=O)[O-])cc1[N+](=O)[O-] | -6 | 2 | x | 3
Cc1cc(=O)n2nc(N3CCCC(C(=O)N4CCOCC4)C3)sc2n1 (stereo not drawn) | -5 | -5 | i | 8
O=[N+]([O-])c1ccc(N2CCCC2)cc1N1CCCCC1 | x | 97* | x | x
O=[N+]([O-])c1ccc2[nH]c(O)c(N=Nc3ccc(F)cc3)c2c1 | 316* | 6 | -1 | 4
COc1ccc(C(=O)Oc2cccc3cccnc23)cc1[N+](=O)[O-] | 2 | 0 | -6 | 2
COc1ccc(S(=O)(=O)C2CCN(C(=O)Cn3cnc4ccccc4c3=O)CC2)cc1 | x | -22 | x | x
Cc1ccc(C(C)C)c(OCc2nnc(SCC(=O)c3ccc(OC(F)F)cc3)n2-c2ccccc2)c1 | x | -5 | x | x
Cc1ccc(-n2[nH]c(C)c(C=Nc3ccc4[nH]c(=O)[nH]c4c3)c2=O)cc1C | 63* | 11 | i | x
CCCNS(=O)(=O)c1ccc(NC(=O)Cc2cccs2)cc1 | 4 | -12 | x | x
COc1ccc(-c2cc3c(=O)n(CC(=O)N4CCN(C)CC4)ncn3n2)cc1 | -13 | 101* | 0 | 3
Cc1cccc(NC(=S)N=Nc2c(O)n(CN3CCOCC3)c3ccccc23)c1C | 10 | -2 | i | 2
Cc1cccc(OC(=O)c2cccnc2)c1 | 3 | -39 | 0 | 14
O=Cc1ccc(Sc2cccc3cccnc23)o1 | x | 104* | x | x
SMILES | MazF activator | PriA SSB inh | BH1578 lux ind | Mtb hypoxia rep
CC1CCCC(C)N1CC(O)Cn1cc(/C=N\NC(=O)c2ccncc2)c2ccccc21 (stereo not drawn) | x | 12 | x | x
CSCCC(C)(O)CNC(=O)C1(c2ccc(Cl)cc2)CCCC1 (stereo not drawn) | x | 8 | x | x
CC1CCN(C2=C(NS(=O)(=O)c3ccc(Br)cc3)C(=O)c3ccccc3C2=O)CC1 | -16 | 70* | 0 | -13
Cc1ccc(NC(=O)Cc2ccsc2)cc1N1CCCCC1=O | x | 4 | x | x
O=C(Nc1nc(-c2ccccn2)cs1)c1cccc(F)c1 | x | 120* | x | x
Cc1[nH]c2ccccc2c1C(=O)COC(=O)c1ccc([N+](=O)[O-])s1 | 5 | 45* | i | 2
Cn1cccc1C=NNC(=O)C1COc2ccc(C(C)(C)C)cc2O1 (stereo not drawn) | x | 39* | x | 7
COc1cccc(-c2cc(C(=O)N3CCc4ccccc4C3)[nH]n2)c1 | 93* | -7 | i | x
CCCCCCCC(=O)N/N=C/c1ccc(Sc2cccc3cccnc23)o1 | x | + | x | x
O=S(=O)(/C=C/c1ccccc1)NCCOc1ccc2nnc(-c3ccccc3)n2n1 | x | -7 | x | x
O=C(Nc1ccc(Br)cc1)c1ccc(=O)[nH]n1 | x | -12 | x | x
O=C(Nc1ccc(-c2ccc3nnc(-c4ccccn4)n3n2)cc1)c1ccccc1Cl | x | 82* | x | x
CCN(CC)c1ccc(/C=N/NC(=O)CN2CCCc3ccccc32)cc1 | 0 | x | -1 | x
CCN1CCN(C2=CC3=CC(=C(C#N)C#N)CCC3CC2)CC1 (stereo not drawn) | + | -14 | -2 | -214
O=C(CSCc1ccccc1)NCCn1ccnc1-c1ncccn1 | x | 42* | x | x
Cn1cc(C(=O)N(CCc2cccs2)Cc2ccco2)nn1 | x | -25 | x | x
COc1ccccc1C1Oc2ccccc2C2=C1C(c1cccs1)n1ncnc1N2 (stereo not drawn) | x | 2 | x | x
CN(C)S(=O)(=O)c1ccc(C(O)=C(C#N)c2nc3ccccc3s2)cc1 | x | 14 | x | x
CCCNc1nc(SC)nc2c1cnn2CCNC(=O)c1c(-c2ccccc2Cl)noc1C | x | 62* | x | x
COC(=O)c1nn2c(C(F)(F)F)cc(-c3ccc(Br)o3)nc2c1Br | 111* | -6 | i | 11
O=C(NC1CCC(Oc2ccccn2)CC1)c1ccc2nccnc2c1 (stereo not drawn) | x | -10 | x | x
O=C(/C=C/c1ccco1)NC(=S)NNC(=O)c1cnccn1 | x | 66* | x | x
O=[N+]([O-])c1ccc(N2CCCC2)cc1N1CCCCCC1 | x | 61* | x | x
COc1cc2[nH]c3c(=O)n(CC(=O)N4CCN(c5ccccc5OC)CC4)cnc3c2cc1OC | x | -12 | x | x
O=C(Nc1ccc2c(c1)CN(C(=O)c1ccco1)CC2)c1cc2ccccc2[nH]1 | x | -26 | x | x
SMILES | MazF activator | PriA SSB inh | BH1578 lux ind | Mtb hypoxia rep
CCCn1c(=O)c(C(=O)Nc2cccc(C)c2)c(O)c2ccccc21 | 6 | 3 | 0 | 5
O=C(NCc1nn(C2CCCC2)c2c1CCCC2)c1ccsc1 | x | -4 | x | x
CC(=O)Nc1nonc1NC(=O)c1ccc(F)cc1 | 9 | -2 | x | 7
CCCN1CCCc2cc(CCNC(=O)c3ccccc3Cl)ccc21 | x | 53* | x | x
Cc1ccc(Nc2ccc(S(=O)(=O)N3CCOCC3)cc2[N+](=O)[O-])cc1C | 0 | 69* | i | -7
CCCCn1c(O)c(N=Nc2ccccc2O)c2ccccc21 | 101* | 13 | 1 | -3
CCOC(=O)C1CCN(S(=O)(=O)c2ccc3c4c(cccc24)C(=O)N3)CC1 | 3 | -2 | 0 | x
Brc1ccc(-c2cn3c(n2)CCc2ccc4cccnc4c2-3)cc1 | 2 | 53* | -2 | -5
CCC(C)Sc1cc(-c2nc3ccccn3c2NC2CCCCC2)ccc1OC (stereo not drawn) | -5 | 29 | -7 | 6
CC(C)N1CCN(Cc2cc3c(cc2Cl)OCO3)CC1CCO (stereo not drawn) | 83* | -3 | 3 | -9
COc1ccc(Nc2nc3cc(C)ccc3cc2C#N)cc1 | 32 | -11 | i | -3
CCN(CC)c1ccc(C(=O)O)cc1 | -12 | -6 | 0 | 5
CC(=O)N1CCc2c(sc(NC(=O)Cc3ccccc3)c2C(N)=O)C1 | -35 | 115* | 0 | 5
COc1ccc(C(=O)CN2CCCCC2)cc1 | -4 | 47* | i | 1
Cc1ccc(/C=C2\SC(=S)N(CCC(=O)Nc3cccnc3)C2=O)cc1 | 82* | 8 | i | 0
